CYP2C9 inh: human CYP2C9 inhibition | actives 20% (n = 96,000) | CYP2C9 Supersomes, luciferin-H conversion, luminescence | inhibition, % at 5 µM;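 active = blocking of liver enzyme CYP2C9 beyond about 50% at 5 µM, limit read from the data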
CYP2C19 inh: blocks human cytochrome P450 2C19 | P33261 | CYP2C19 Supersomes, luciferin-H EGE luminescence, 30 min | inhibition, % at 5 µM | actives 21% (n = 96,000) | AID 778;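 active = CYP2C19 inhibition above a set limit at 5 µM in the primary screen, cut at about 50% in these data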;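 note: plate controls were negative control wells for no effect and 2.5 mM tranylcypromine positive control for full effect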
PLAP activator: activates human placental alkaline phosphatase | activation fold at 20 µM | AID 696 | P05187 | actives 1.2% (n = 96,000) | purified PLAP enzyme, luminescent substrate read-out; stronger effect = higher value; in the data active = activation fold above about 2
Target sequence (P05187 whole entry, looked up): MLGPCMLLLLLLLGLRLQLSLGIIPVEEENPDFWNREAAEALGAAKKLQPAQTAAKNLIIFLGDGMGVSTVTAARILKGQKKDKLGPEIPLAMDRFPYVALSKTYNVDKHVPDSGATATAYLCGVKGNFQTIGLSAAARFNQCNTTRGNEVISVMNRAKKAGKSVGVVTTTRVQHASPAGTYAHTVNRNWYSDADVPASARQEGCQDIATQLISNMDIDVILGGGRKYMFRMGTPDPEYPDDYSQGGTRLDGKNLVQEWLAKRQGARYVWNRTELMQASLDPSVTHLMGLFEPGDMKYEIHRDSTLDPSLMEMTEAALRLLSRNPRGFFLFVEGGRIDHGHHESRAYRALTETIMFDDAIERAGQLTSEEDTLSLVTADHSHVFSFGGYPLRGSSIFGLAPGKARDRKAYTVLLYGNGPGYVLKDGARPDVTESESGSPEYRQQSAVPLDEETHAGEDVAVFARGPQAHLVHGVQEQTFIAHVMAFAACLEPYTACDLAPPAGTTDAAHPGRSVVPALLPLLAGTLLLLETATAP
CYP2C19 act: increases human CYP2C19 enzyme activity | 96,000 tested, under 10 active | P33261 | activation factor at 5 µM | recombinant CYP2C19, luciferin-H EGE luminescence; stronger effect = higher value; 0 = fully inhibited enzyme, 1 = untreated enzyme;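 active = activation factor of at least 2 at 5 µM in the primary screen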;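 note: 0 = wells with 2.5 mM tranylcypromine and 1 = vehicle-only wells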
CYP2C9 activ: activators of human CYP2C9; activation factor at 5 µM; P11712; AID 1024; actives 1.4% (n = 96,000); recombinant CYP2C9, luciferin-H conversion, luminescence; stronger effect = higher value; factor 1 = untreated enzyme, 0 = blocked;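 active = activation factor of 2 or more for CYP2C9 at a 5 µM dose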;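 note: 0 = sulfaphenazole-blocked wells and 1 = vehicle-only wells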
Starred values were filed as active, the others as inactive. Compounds with a hit are over-represented: about 31% of the library has one in this group of screens.

SMILES	CYP2C9 inh	CYP2C19 inh	PLAP activator	CYP2C19 act	CYP2C9 activ
COCc1nnc(NS(=O)(=O)c2ccc(NC(C)=O)cc2)s1	34	1	1	1	0.7
O=C(CCCN1CCC(c2ccccc2)C1)c1ccc2c(c1)OCCO2 (stereo unspecified)	19	72*	1.5	0.3	0.8
COc1ccccc1OCC(=O)N(Cc1nc(-c2ccc(Cl)cc2)no1)C(C)C	-64	78*	1.6	0.2	1.6
CCC(=O)Nc1nc2nc(C)cc(=O)n2[nH]1	-3	3	1	1	1
O=C1CCCC2=C1C(c1ccco1)Nc1ccc3ccccc3c12 (stereo unspecified)	-5	14	1.1	0.9	1
CC(=O)Nc1ccc(S(=O)(=O)n2cnc3cc(C)c(C)cc32)cc1	78*	100*	1.5	0	0.2
O=S(=O)(Nc1ccc2c(c1)OCCO2)c1cccs1	23	28	1	0.7	0.8
Cc1c(NC(=O)c2ccc(COc3ccc4ccccc4c3)o2)c(=O)n(-c2ccccc2)n1C	5	0	1.6	1	1
Cc1cccc(N(CC(=O)NC2CCCCC2)C(=O)CCC(=O)Nc2ccccn2)c1	38	48	1.2	0.5	0.6
Cc1ccc(C(=O)Nc2cccc(C(=O)O)c2)cc1	54*	87*	1	0.1	0.5
Cc1ccc2c(c1)C(O)(c1c(C)[nH]c3ccccc13)C(=O)N2 (stereo unspecified)	60*	98*	1.2	0	0.4
CCOC(=O)C1CCCN(C(=O)c2ccc(CS(=O)(=O)c3ccc(C)cc3)o2)C1 (stereo unspecified)	83*	11	1.3	0.9	0.2
Cc1ccc2nc(-c3ccc(O)cc3)c(Nc3ccc4c(c3)OCCO4)n2c1	47	42	0.9	0.6	0.5
CC(=O)NC1=NN(C(C)=O)C2(S1)C(=O)N(C(C)C)c1ccc(C)cc12 (stereo unspecified)	-5	-9	1.1	1.1	1.1
COC(=O)C(C)Oc1ccc(-c2nccc(-c3cccs3)n2)cc1 (stereo unspecified)	65*	32	1.4	0.7	0.4
CCSc1nnc(NC(=O)Cc2ccc(OC)c(S(=O)(=O)N3CCOCC3)c2)s1	30	-4	1.1	1	0.7
O=C(NCc1ccco1)NCC(F)(F)F	-9	8	1	0.9	1.1
CCOc1ccc(NC(=O)CN2CCN(CC(=O)Nc3cc(OC)cc(OC)c3)CC2)cc1	59*	48	1.7	0.5	0.4
Cc1ccc(C)c2c1[nH]c1ccccc12	3	86*	0.9	0.1	1
CC1Cc2cc(/C(O)=C3\C(=O)C(=O)N(CCN(C)C)C3c3ccccc3F)ccc2O1 (stereo unspecified)	-5	-4	1.2	1	1.1
COc1cccc(NC2=CC(=O)CC(C)(C)C2)c1	-16	-11	1	1.1	1.2
CCOC(=O)C1=C(N)OC2=C(C(=O)CCC2)C1c1ccc(C)s1 (stereo unspecified)	16	53*	1.2	0.5	0.8
O=C(NNC(=O)c1cccnc1)Nc1cccc2ccccc12	3	11	1.5	0.9	1
CCn1c(COc2cccc(OC)c2)nnc1SCC(=O)Nc1cc(OC)ccc1OC	-13	47	1.7	0.5	1.1
CC12CCC(C(=O)N3CCN(C(c4ccccc4)c4ccccc4)CC3)(OC1=O)C2(C)C (stereo unspecified)	86*	48	1.7	0.5	0.1
SMILES	CYP2C9 inh	CYP2C19 inh	PLAP activator	CYP2C19 act	CYP2C9 activ
Cc1nc2cc(NC(=O)COc3ccccc3C#N)ccc2n1-c1ccccc1	20	18	1.7	0.8	0.8
COC(=O)c1ccc(NC(=O)CN2CCN(c3cccc(Cl)c3)CC2)cc1	76*	61*	1	0.4	0.2
CC1=C(C(=O)Nc2cc(-c3cccc(F)c3)[nH]n2)C2(CCCCC2)OC1=O	83*	52*	1.1	0.5	0.2
Cc1ccc(C(=O)Nc2nc3ccccc3c(=O)s2)cc1	2	9	1.9	0.9	1
Cc1cc(C(=O)CCC(=O)N2CCN(S(=O)(=O)c3cccs3)CC2)c(C)s1	22	5	1.4	0.9	0.8
CC1Cc2ccccc2N1C(=O)CSc1nnc2sc3ccccc3n12 (stereo unspecified)	67*	100*	1.5	0	0.3
COc1ccccc1C(=O)Nc1ncc2c(n1)CC(c1ccco1)CC2=O (stereo unspecified)	29	56*	1.5	0.4	0.7
O=C(Oc1nsnc1N1CCOCC1)N1CCOCC1	-9	-9	1	1.1	1.1
Cc1ccc(NS(=O)(=O)c2ccc(OCC(=O)N3CCOCC3)cc2)cc1	47	57*	1.3	0.4	0.5
Cc1ccc(S(=O)(=O)Nc2ccccc2-c2ccccc2)cc1	49	58*	0.9	0.4	0.5
CCC(C)N(CC(=O)NCc1ccc(OC)cc1)C(=O)c1csnn1 (stereo unspecified)	-6	19	0.9	0.8	1.1
Nc1nc(SCC(=O)C23CC4CC(CC(C4)C2)C3)n[nH]1	53*	45	2.1*	0.6	0.5
CCOc1ccccc1OCCOCCN1CC(C)OC(C)C1 (stereo unspecified)	-13	-2	0.9	1	1.1
CC(=O)Nc1ccc(S(=O)(=O)N2CCN(c3cc(C)nc4ccccc34)CC2)cc1	66*	45	1.6	0.6	0.3
CCOc1ccc(S(=O)(=O)NN)cc1	1	16	1	0.8	1
COc1cccc(/C=N/n2c(=S)n(C)c3cc(C)c(C)cc32)c1OC	39	17	1.1	0.8	0.6
COc1ccc(-n2c(SCC(=O)Nc3nccs3)nnc2-c2ccoc2C)cc1	62*	75*	1.2	0.2	0.4
C/C(Nc1ccccc1)=C(/C#N)C(N)=O	-17	-7	1	1.1	1.2
COC(=O)c1sc(NC(=O)c2cc3c(s2)CCCC3)nc1C	0	11	0.9	0.9	1
O=C(CSc1cccc2cccnc12)OCC(=O)c1ccccc1	-157	28	1	0.7	2.6*
O=C(NC1CCCCC1)c1ccc(CNc2ccccc2)o1	58*	62*	0.8	0.4	0.4
CC(C)c1c(O)nc(SCc2ccccc2)[nH]c1=O	52*	5	1.2	0.9	0.5
CC(=O)c1cccc(NC(=O)CN(c2cccc(F)c2)S(C)(=O)=O)c1	21	32	0.9	0.7	0.8
Cc1cc2ncn(CCOc3ccccc3C#N)c2cc1C	51*	77*	1.1	0.2	0.5
Cc1sc2nc(CN3CCOCC3)nc(NCCc3ccccc3)c2c1C	90*	40	1.7	0.6	0.1
Cc1cccc(NS(=O)(=O)c2cc(C(=O)N3CCN(C)CC3)ccc2C)c1	20	29	1.4	0.7	0.8
CCCCc1oc2c(c(=O)c1C)C(=O)CC(c1ccccc1)C2 (stereo unspecified)	78*	100*	1.6	0	0.2
COc1ccc(Cl)cc1NC(=O)CSc1nnc(COc2ccccc2)n1N	-58	44	1.1	0.6	1.6
COc1cccc(C(=O)Nc2ccccc2)c1	-2	31	1.1	0.7	1
CCOC(=O)N1CCN(C(=O)CC(=O)Nc2ccc3nc4n(c(=O)c3c2)CCCCC4)CC1	69*	14	1.6	0.9	0.3

Compound activity deposited in PubChem BioAssay by Sanford-Burnham Center for Chemical Genomics.
